Several values for one entry are separate records, joined by “and”; a condition that tells them apart may be missing. Equal values may be shown once. Results filed as inconclusive are left out. Entries that show only a call come without a potency. Unmarked numbers belong to inactive results. Activity calls are given as the source filed them. Calls follow the shape of the dose curve; as a rule, active = well fitted cell-killing curve with a large enough effect in the repeat runs; inconclusive = weak or mixed curves, or effect the other way; inactive = flat fitted curve, though single readings scatter.
Experiment: qHTS RealTime-Glo MT Cell Viability Assay in HepG2 cells - 0 hour (AID 1224889); also: nearly all actives have a fitted effect of over 50% in size
Settings: RealTime-Glo luminescence; series mostly up to 76.8 µM
Excerpt: U.S. Tox21 Program National Center for Advancing Translational Sciences [NCATS] NIH Chemical Genomics Center [NCGC] U.S. Environmental Protection Agency [EPA] National Institutes of Environmental Health Sciences [NIEHS] National Toxicology Program [NTP] U.S. Food and Drug Administration [FDA] Tox21 Assay Overview: Measure of cell viability is critical in the cell-base assay. Analysis of cell viability is necessary for the characterization of cell responses to cytotoxic drugs and environmental stress. A RealTime-Glo MT Cell Viability Assay to monitor cell viability in real time of continues cell culture during 40 hours of compound treatment was used to screen Tox21 10K library compounds in HepG2 cells. The RealTime-Glo MT Cell Viability Assay is a nonlytic, homogeneous, bioluminescent method to measure cell viability in real time using a simple, plate-based method. The assay involves adding NanoLuc luciferase and a cell-permeant prosubstrate to cells in culture. Viable cells reduce the proprietary prosubstrate to generate a substrate for NanoLuc luciferase. This substrate diffuses from cells into the surrounding culture medium, where it is rapidly used by the NanoLuc Enzyme to produce a luminescent signal. The signal correlates with the number of viable cells, making the assay well suited for cytotoxicity studies.
Tox21 Assay Protocol Summary: The mixture of HepG2 cell suspension and reagents were dispensed at 600cells/6 ul/well in 1536-well tissue culture treated black solid bottom plates using a Multidrop dispenser. After the assay plates were incubated at a 37 C/5% CO2 incubator for 5 hours, 23 nL of compounds dissolved in DMSO, positive and negative controls was transferred to the assay plate by a pintool work station. The plates were incubated at 37 C for 40 hours. The luminescence intensity were measured at 0h, 8h, 16h, 24h, 32h and 40h time points using ViewLux plate reader during compound treatment.

| SMILES | Potency | activity change, negative = cytotoxicity |
| --- | --- | --- |
| C[Si](O[Si](C)(C)C)O[Si](C)(C)C | inactive |  |
| CC(=O)Nc1cccc(O)c1 | inactive |  |
| CCCCCC1=CCCC1=O | inactive |  |
| CCc1ccc(CCOc2ccc(CC3SC(=O)NC3=O)cc2)nc1 (stereo not given) | inactive |  |
| Cc1cnc(C(=O)NCCc2ccc(S(=O)(=O)NC(=O)NC3CCCCC3)cc2)cn1 | inactive |  |
| CC(c1cc2ccccc2s1)N(O)C(N)=O (stereo not given) | inactive |  |
| Cc1occc(=O)c1O | inactive |  |
| CC(=O)Nc1ccccc1 | inactive |  |
| O=P(OC(CCl)CCl)(OC(CCl)CCl)OC(CCl)CCl | inactive |  |
| COc1ccc(NC(C)=O)cc1N | inactive |  |
| O=S1(=O)CC=CC1 | inactive |  |
| C=CCOC(=O)c1ccccc1C(=O)OCC=C | inactive |  |
| O=C(O)c1cc(O)c(O)c(O)c1 | inactive |  |
| Cc1cccnc1 | inactive |  |
| ON=C1CCCCC1 | inactive |  |
| CC(C)(N)CO | inactive |  |
| Oc1cccc2ccccc12 | inactive |  |
| C=CCNC(N)=S | inactive |  |
| O=C(O)c1cc(C(=O)O)cc(S(=O)(=O)O)c1 | inactive |  |
| COCCCOc1ccnc(CS(=O)c2nc3ccccc3[nH]2)c1C (stereo not given) | inactive |  |

| SMILES | Potency | activity change, negative = cytotoxicity |
| --- | --- | --- |
| CC[C@H](C)C(=O)O[C@H]1C[C@@H](C)C=C2C=C[C@H](C)[C@H](CC[C@@H]3C[C@@H](O)CC(=O)O3)[C@H]21 | inactive |  |
| CCCCCCOCCO | inactive |  |
| O=c1[nH]c(=O)n([C@H]2CCCO2)cc1F | inactive |  |
| CC(C)c1ccc(S(=O)(=O)O)cc1 | inactive |  |
| CCCCCCCCCCCCOCCO | inactive |  |
| O=C1CCC(N2C(=O)c3ccccc3C2=O)C(=O)N1 (stereo not given) | inactive |  |
| CC1=CC(=O)NS(=O)(=O)O1 | inactive |  |
| OCC(CO)(CBr)CBr | inactive |  |
| Cc1ccc(S(N)(=O)=O)cc1 | inactive |  |
| C=C(C)C(=O)Nc1ccc(Cl)c(Cl)c1 | inactive |  |
| Fc1ccc(Br)cc1 | inactive |  |
| CCCSc1ccc2nc(NC(=O)OC)[nH]c2c1 | inactive |  |
| CCCCCCCCCCCCCCCO | inactive |  |
| CCN(CC)CCCC(C)Nc1ccnc2cc(Cl)ccc12 (stereo not given) |  | 3.19% [at 6.97 µM] and -4.4% [at 15.8 µM] |
| O=C(O)c1ccc2c(c1)C(=O)OC2=O | inactive |  |
| O=C(O)c1ccccc1C(c1ccc(O)cc1)c1ccc(O)cc1 | inactive |  |
| O=C(O)CCCC[C@@H]1SC[C@@H]2NC(=O)N[C@@H]21 | inactive |  |
| CCCCCCCCC/C=C/CC1CC(=O)OC1=O (stereo not given) | inactive |  |
| c1ccc2c(c1)ccc1ccccc12 | inactive |  |
| O=C(Oc1ccccc1)c1ccccc1 | inactive |  |

Reference: PubChem BioAssay (Tox21)
